Source: PubChem BioAssay (several laboratories)
HIV RNase H inh – inhibitors of HIV-1 reverse transcriptase RNase H. AID 565. actives 1.9% (n = 65,000). RT-RNase H RNA/DNA duplex cleavage, fluorescence. P04585. inhibition, % at 10 µM; in the data active means inhibition above about 50%
RmlCD inh mix – inhibitors of RmlC and RmlD coupled enzymes | RmlC/RmlD coupled enzyme inhibition, 384-well mixture HTS | inhibition, % at 5.5 µM | actives 0.39% (n = 110,000); in the data active means inhibition above about 30%, passing the limit was not always enough; inconclusive means no clear call, values can overlap the other calls
A number is an active result; – = inactive; ? = inconclusive; · = no result shown; + = active, no number. This excerpt belongs to a sample that is enriched for hits.

SMILES	HIV RNase H inh	RmlCD inh mix
COCCn1c(=N)c(C(=O)NCCc2ccc(OC)cc2)cc2c(=O)n3cccc(C)c3nc21	–	–
Cc1ccc2oc(=O)c3cnn(CC(=O)NC4CCN(Cc5ccccc5)CC4)c3c2c1	–	–
COc1ccc(C2(O)CCN(CCCCOc3ccccc3)CC2)cc1	–	–
COc1ccc(-c2cc3c(=O)n(CC(=O)NC4CCN(Cc5ccccc5)CC4)ncn3n2)cc1	64	·
Cc1cc(C)nc(SCC(=O)N2CCC(C(N)=O)CC2)n1	–	–
Cc1cc(-n2c(=O)c(C#N)cc3c(=O)n4ccccc4nc32)no1	–	55
CCCCCCCC(=O)NC(Nc1ccc(S(N)(=O)=O)cc1)C(Cl)(Cl)Cl (stereo unspecified)	·	–
CCC(=O)Oc1ccc2c(C)c(Cl)c(=O)oc2c1	–	+
COCc1cc(C)nc2sc(C(=O)OC)c(N)c12	–	–
COc1ccc2c3c(cccc13)NN=C2C	57	·
CC1CCc2c(sc(N)c2C(N)=O)C1 (stereo unspecified)	65	–
Cc1ccccc1NC(=O)CSc1nnc(-c2ccco2)c(-c2ccco2)n1	·	–
OCOCCCn1c(C2CCCN2c2nc(-c3ccc(F)cc3)cs2)nc2cc(Cl)c(N3CCCCC3)cc21 (stereo unspecified)	·	–
Cc1n[nH]c(C)c1S(=O)(=O)N(CC(=O)N1CCc2ccccc21)c1ccc(C(C)C)cc1	51	–
COc1ccc(-n2nc3cc(C)c(NC(=O)C(C)C)cc3n2)cc1	–	–
N#Cc1cc2c(nc1SCC(=O)N1CCOCC1)CCCCC2	·	–
CN1C(=S)SC(C)(NO)C1(C)C (stereo unspecified)	51	–
CNC(=O)COC(=O)c1cc2c(C)nn(-c3ccc(F)cc3)c2s1	·	–
CCOC(=O)CSc1nc(C)cc(C)n1	·	–
COc1ccc(S(=O)(=O)N2CC3CCCN3c3ccc(C(F)(F)F)cc32)cc1 (stereo unspecified)	·	–
O=C(c1cccn2c(=O)c3ccccc3nc12)N1CCN(Cc2ccc3c(c2)OCO3)CC1	–	–
Cc1ccc(-c2c(=O)n(OCc3ccccn3)c3ccccc3[n+]2[O-])cc1	·	–
Cc1ccccc1-n1c(=O)c(C#N)cc2c(=O)n3ccccc3nc21	·	–
O=C(NCc1ccccn1)c1cn(CCc2ccccc2)nn1	68	–
COC(=O)c1ccc(-n2cncn2)c(F)c1	·	–
SMILES	HIV RNase H inh	RmlCD inh mix
CCN1C(=O)c2ccccc2S(=O)(=O)c2ccc(C(=O)NCc3cccnc3)cc21	–	–
O=C(CSc1ncn[nH]1)OCN1C(=O)c2ccccc2C1=O	–	–
COC(=O)c1ccc(Nc2ncnc3c2cnn3-c2cccc(C)c2)cc1	60	·
N#Cc1c(N)nc2c(c1-c1ccncc1)CCCCC2	–	–
COc1ccc2c(c1)CCc1c(C(=O)Nc3ccc(OC)c(OC)c3)noc1-2	–	–
O=C(c1ccc(CNS(=O)(=O)c2ccccc2)cc1)N1CCN(c2ccccn2)CC1	63	·
S=C1SCN(Cc2ccccn2)CN1Cc1ccco1	52	–
Cc1cc(C)nc(N2CCCC(C(=O)Nc3ccc4nc(C)c(C)nc4c3)C2)n1 (stereo unspecified)	–	–
CC(C)CSc1nc2c(c(=O)[nH]c(=O)n2C)n1CCc1ccccc1	–	–
COCCCNC(=O)CSC1=Nc2ccccc2C2=NC(CC(=O)NCc3ccccc3)C(=O)N12 (stereo unspecified)	–	–
CN(C)CCNC(=O)C12CC3(C)CC(C)(CC(C)(C3)C1)C2	–	–
O=C1NC(c2ccccn2)Nc2sc3c(c21)CCC3 (stereo unspecified)	–	–
O=C(O)c1ccc2c(c1)-c1nc3ccccc3n1C2=O	·	122
CNC(=O)C(=O)NCCc1ccc(Cl)cc1	·	–
COc1ccccc1NC(=O)CSc1nnc(-c2ccoc2C)n1CC1CCCO1 (stereo unspecified)	·	–
CCn1c(N)c(C(=O)NC)sc1=S	–	–
CC1(C)CC[C@]2(CO)[C@@H](O)C[C@]3(C)C(=CCC4[C@@]5(C)CC[C@H](O)C(C)(C)C5CC[C@]43C)[C@@H]2C1 (stereo partly specified)	·	–
C=CCn1c(=O)/c(=C\c2ccsc2)s/c1=C(/C#N)C(=O)NCCN1CCOCC1	–	–
Cc1onc(-c2c(F)cccc2Cl)c1C(=O)NCCc1ccc(S(N)(=O)=O)cc1	54	–
Cc1c(Br)c([N+](=O)[O-])nn1CC(=O)N1CCCc2ccccc21	·	–
CCn1c2ccccc2c2cc(/C=N/n3cnnc3)ccc21	–	–
CC(C)Cc1nnc(NC(=O)c2ccc([N+](=O)[O-])cc2)s1	·	–
COc1ccc(-c2cc(=O)oc3c(C)c(O)c(CN(C)C)cc23)cc1	–	–
Cc1ccc2c(C)nc(NC3=NCN(CCc4ccccc4)CN3)nc2c1	–	·
Cc1cc(=O)[nH]c2c(C)c(N)ccc12	–	59
SMILES	HIV RNase H inh	RmlCD inh mix
CCCn1c(=O)c(C(=O)Nc2ccncc2)c(O)c2ccccc21	–	·
Cc1cccc(C(C)Nc2ccc([N+](=O)[O-])cn2)c1 (stereo unspecified)	·	–
Cn1c(N2CCOCC2)nc(-c2ccccc2)c1-c1ccccc1	–	–
CN(C)/C=C1\C(=O)c2ccc(N(C)C)nc2CC1c1ccccc1 (stereo unspecified)	–	·
CCOC(=O)CS(=O)(=O)c1nc(-c2ccc(F)cc2)cc(C(F)(F)F)n1	55	–
O=C(c1cccs1)N(Cc1ccccn1)Cc1ccco1	–	–
CC12CCC(C(=O)NCc3ccc4c(c3)OCO4)(C(=O)C1=O)C2(C)C (stereo unspecified)	·	–
Cc1cc(C)cc(N=c2c([N+](=O)[O-])nn(-c3cccc(Cl)c3)n2O)c1	·	–
O=C(c1ccc2nc3ccccc3c(=O)n2c1)N1CCN(Cc2ccc3c(c2)OCO3)CC1	·	31
Cc1cccc(-n2ncc3c(Nc4ccc(F)cc4)ncnc32)c1	–	–
CC1(C)Cc2c(C#N)c(N3CCN(C(=O)c4ccccc4)CC3)nc(-c3ccco3)c2CS1	56	–
CC(C)OC(=O)CC(=O)CSc1nc2c(cc1C#N)CCC2	–	97
O=c1[nH]nc(Sc2ncnc3sccc23)n1CCc1ccccc1	–	·
COc1ccc(Cc2nnc(NC(=O)Cc3cccs3)s2)cc1OC	80	–
CC1CN(S(=O)(=O)c2cccc(C(=O)OCc3cc(=O)oc4cc(O)ccc34)c2)CC(C)O1 (stereo unspecified)	–	82
CCOCCn1c(SCC(=O)OCc2ccccc2)nc2c1c(=O)[nH]c(=O)n2C	86	–
COc1ccc2[nH]c(=O)c(C(c3nnnn3C3CCCC3)N3CCN(Cc4ccc5c(c4)OCO5)CC3)cc2c1 (stereo unspecified)	·	–
C=CCN1C(=O)C2(/C(=C(\O)c3ccc4c(c3)OCCO4)C(=O)C(=O)N2CCCOC)c2ccccc21 (stereo unspecified)	–	–
Cc1oc(-c2ccc(F)cc2)cc1-c1nn2c(-c3ccoc3C)nnc2s1	63	–
Cc1cccn2c(=O)c3cc(C(=O)NC4CCCCC4)c(=N)n(CCN4CCOCC4)c3nc12	–	·
O=C(CC(c1ccco1)C1CCCCC1=O)c1ccccc1 (stereo unspecified)	·	–
CCOc1ccc(N2CC(=O)N(c3ccc(OCC)cc3)CC2=O)cc1	·	–
Cc1ccc(N=c2ssnc2Cl)cc1	·	–
N#CC1=C2SCN(c3ccccc3)CN2C(=O)CC1c1cccs1 (stereo unspecified)	–	–
